Drawing on publication PMC7862700, “An all-to-all approach to the identification of sequence-specific readers for epigenetic DNA modifications on cytosine”, this text covers binding signal for two sequences.

What all share (assay): DAPPL (digital affinity profiling via proximity ligation, sequencing); 10 mM Tris-HCl pH 7.5, 50 mM NaCl, 1 mM DTT, 4% glycerol, room temperature, 30 min; GST-TFs on glutathione beads, 16-mer random dsDNA library, 0.1% formaldehyde crosslink after washing; high values mean tight binding
Common to all, as to details: protein: recombinant; tags: N-terminal GST; dsDNA, one strand shown

Test [1] addresses ELF1 (Homo sapiens, UniProt P32519 1-619). The method, boiled down: (§1)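 A tag-only sample was pooled with DNA-barcoded human transcription factors that had been expressed in yeast as GST fusions and captured on glutathione beads. The pools were incubated for 30 min at room temperature with 200 nmole of a random double-stranded 16-mer DNA library in Tris/NaCl/DTT/glycerol buffer, then washed, crosslinked with 0.1% formaldehyde, proximity-ligated (BsaI/T4 ligase, 1 h, 37 °C), PCR-amplified and sequenced on an Illumina NextSeq500. Binding signal is each hexamer's read frequency for a factor divided by its frequency for the tag-only sample.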

Test [2] has as its target T1, EHF (Homo sapiens, UniProt Q9NZC4 1-300).
T1 sequence: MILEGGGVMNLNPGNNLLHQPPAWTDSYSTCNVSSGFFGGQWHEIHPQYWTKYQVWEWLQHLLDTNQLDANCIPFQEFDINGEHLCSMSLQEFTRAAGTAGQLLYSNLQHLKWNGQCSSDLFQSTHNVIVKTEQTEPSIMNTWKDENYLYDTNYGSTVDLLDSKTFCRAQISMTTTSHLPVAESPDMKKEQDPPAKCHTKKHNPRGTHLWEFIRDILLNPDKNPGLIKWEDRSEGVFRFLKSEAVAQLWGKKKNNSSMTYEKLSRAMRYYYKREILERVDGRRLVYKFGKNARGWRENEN
In outline:
as §1

The target in test [3] is T2, ELK3 (Homo sapiens, UniProt P41970 1-407).
T2 sequence: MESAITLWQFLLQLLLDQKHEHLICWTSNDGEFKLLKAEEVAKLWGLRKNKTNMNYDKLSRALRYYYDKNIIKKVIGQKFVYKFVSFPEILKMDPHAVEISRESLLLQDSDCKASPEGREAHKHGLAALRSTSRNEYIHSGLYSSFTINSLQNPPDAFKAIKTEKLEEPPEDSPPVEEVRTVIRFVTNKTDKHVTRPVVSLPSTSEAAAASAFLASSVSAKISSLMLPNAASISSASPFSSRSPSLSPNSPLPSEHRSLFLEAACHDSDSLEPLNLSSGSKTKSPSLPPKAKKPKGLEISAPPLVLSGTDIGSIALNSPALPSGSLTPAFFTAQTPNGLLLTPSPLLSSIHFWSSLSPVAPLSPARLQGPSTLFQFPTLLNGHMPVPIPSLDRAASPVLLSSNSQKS
In outline: as §1

Test [4] has as its target T3, SPIC (Homo sapiens, UniProt Q8N5J4 1-248).
T3 sequence: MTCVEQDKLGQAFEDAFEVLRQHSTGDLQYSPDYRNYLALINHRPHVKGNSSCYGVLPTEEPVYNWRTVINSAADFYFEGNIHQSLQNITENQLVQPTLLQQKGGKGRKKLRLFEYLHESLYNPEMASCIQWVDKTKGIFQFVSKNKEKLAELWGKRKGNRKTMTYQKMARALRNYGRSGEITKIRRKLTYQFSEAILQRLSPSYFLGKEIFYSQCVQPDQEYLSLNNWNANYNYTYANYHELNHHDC
The method, boiled down: as §1

The target of test [5] is ELF4 (Homo sapiens, UniProt Q99607 1-663). In outline:
as §1

The target of test [6] is T4, ELK4 (Homo sapiens, UniProt P28324-2 1-405).
T4 sequence: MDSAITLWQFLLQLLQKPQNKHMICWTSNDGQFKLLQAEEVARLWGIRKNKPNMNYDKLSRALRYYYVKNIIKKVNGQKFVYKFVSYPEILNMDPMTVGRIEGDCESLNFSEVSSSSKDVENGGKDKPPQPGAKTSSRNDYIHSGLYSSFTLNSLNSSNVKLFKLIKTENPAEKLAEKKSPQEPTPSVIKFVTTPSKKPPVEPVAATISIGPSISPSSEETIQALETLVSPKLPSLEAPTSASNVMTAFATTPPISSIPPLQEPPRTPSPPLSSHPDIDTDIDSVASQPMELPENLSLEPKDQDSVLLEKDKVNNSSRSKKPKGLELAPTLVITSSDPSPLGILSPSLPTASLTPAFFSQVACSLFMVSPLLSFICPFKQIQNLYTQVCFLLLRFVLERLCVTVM
The method, boiled down:
as §1

Test [7] has as its target T5, ELF3 (Homo sapiens, UniProt P78545 1-371).
T5 sequence: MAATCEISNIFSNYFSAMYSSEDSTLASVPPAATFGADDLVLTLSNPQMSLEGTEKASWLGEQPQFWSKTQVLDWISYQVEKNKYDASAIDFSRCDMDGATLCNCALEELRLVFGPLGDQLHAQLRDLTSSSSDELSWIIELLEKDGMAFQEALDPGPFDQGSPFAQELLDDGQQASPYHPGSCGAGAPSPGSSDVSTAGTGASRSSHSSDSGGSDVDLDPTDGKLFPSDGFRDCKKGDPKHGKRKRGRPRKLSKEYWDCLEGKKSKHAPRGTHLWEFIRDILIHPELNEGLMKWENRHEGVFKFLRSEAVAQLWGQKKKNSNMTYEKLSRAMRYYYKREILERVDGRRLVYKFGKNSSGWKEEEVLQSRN
The method, boiled down: as §1

In test [8] the target is T6, ERF (Homo sapiens, UniProt P50548 1-548).
T6 sequence: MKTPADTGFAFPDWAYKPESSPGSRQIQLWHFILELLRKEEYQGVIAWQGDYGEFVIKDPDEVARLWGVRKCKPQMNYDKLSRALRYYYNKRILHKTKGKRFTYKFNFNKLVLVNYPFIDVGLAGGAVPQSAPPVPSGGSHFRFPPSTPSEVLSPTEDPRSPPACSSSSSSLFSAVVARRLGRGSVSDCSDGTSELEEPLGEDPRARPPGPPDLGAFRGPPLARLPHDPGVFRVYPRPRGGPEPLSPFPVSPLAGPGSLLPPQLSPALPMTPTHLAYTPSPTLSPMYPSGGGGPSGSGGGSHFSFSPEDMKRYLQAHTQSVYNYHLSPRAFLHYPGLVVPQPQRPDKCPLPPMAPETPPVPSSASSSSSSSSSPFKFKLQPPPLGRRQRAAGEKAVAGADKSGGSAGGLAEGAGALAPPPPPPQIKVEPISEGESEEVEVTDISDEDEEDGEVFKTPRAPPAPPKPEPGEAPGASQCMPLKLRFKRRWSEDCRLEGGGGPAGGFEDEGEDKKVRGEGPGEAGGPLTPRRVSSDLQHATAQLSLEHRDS
The method, boiled down:
as §1

For test [9], the target named is T7, ETS2 (Homo sapiens, UniProt P15036 1-469).
T7 sequence: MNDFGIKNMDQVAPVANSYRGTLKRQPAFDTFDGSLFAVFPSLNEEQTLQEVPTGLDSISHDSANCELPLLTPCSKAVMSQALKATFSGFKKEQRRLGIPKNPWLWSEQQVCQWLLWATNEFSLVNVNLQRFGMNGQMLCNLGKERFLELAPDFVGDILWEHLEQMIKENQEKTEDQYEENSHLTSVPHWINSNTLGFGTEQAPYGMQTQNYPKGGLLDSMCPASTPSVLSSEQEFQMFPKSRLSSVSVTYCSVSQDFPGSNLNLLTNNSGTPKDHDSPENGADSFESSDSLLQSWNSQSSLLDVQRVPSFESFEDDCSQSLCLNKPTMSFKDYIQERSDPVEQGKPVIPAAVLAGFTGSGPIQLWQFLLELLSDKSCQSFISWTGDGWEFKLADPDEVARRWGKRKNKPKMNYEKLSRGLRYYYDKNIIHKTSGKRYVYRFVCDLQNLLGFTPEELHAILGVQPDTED
In outline:
as §1

Test [10] addresses T8, SPDEF (Homo sapiens, UniProt O95238 1-335).
T8 sequence: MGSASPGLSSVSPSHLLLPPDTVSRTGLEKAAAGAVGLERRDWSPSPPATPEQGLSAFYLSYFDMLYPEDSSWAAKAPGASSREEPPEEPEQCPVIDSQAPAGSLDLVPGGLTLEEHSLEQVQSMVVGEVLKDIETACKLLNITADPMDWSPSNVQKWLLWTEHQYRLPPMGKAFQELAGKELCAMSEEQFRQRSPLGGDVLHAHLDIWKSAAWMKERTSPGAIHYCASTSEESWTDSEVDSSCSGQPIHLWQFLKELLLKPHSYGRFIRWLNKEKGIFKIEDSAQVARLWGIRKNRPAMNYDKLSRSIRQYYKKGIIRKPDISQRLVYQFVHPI
In outline: as §1

Test [11] deals with ETV6 (Homo sapiens, UniProt P41212 1-452). In outline:
as §1

In test [12] the target is ETV1 (Homo sapiens, UniProt P50549 1-477). In outline:
as §1

Sequence of ETV6 (P41212 whole entry): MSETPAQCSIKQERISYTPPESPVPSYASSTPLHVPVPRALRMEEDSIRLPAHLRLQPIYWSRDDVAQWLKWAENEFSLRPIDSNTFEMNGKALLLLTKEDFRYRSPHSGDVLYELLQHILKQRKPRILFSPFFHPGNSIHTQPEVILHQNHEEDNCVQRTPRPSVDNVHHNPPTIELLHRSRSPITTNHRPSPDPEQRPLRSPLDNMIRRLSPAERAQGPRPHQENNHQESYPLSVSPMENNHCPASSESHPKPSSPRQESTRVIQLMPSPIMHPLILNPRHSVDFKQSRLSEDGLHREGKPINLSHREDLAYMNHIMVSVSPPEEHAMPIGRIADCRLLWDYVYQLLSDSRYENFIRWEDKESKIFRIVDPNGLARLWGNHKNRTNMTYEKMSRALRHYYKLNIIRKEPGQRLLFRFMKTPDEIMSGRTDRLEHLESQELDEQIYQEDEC
Sequence of ELF4 (Q99607 whole entry): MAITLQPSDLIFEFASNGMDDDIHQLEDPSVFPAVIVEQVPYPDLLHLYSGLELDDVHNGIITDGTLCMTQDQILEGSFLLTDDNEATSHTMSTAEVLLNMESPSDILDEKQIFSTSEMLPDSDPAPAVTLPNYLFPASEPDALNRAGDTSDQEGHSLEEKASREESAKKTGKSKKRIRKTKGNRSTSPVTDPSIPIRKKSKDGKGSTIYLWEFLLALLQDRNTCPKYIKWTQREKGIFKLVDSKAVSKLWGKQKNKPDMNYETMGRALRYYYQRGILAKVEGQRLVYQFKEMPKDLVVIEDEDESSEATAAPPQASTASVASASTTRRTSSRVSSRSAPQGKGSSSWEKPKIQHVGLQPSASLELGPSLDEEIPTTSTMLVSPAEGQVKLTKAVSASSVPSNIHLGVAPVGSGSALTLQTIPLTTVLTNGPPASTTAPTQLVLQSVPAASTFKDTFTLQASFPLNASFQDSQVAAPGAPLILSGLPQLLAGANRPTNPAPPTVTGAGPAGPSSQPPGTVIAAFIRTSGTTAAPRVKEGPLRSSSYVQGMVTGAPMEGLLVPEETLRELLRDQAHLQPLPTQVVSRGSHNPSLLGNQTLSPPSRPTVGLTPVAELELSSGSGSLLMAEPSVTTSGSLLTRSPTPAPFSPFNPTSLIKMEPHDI
Sequence of ETV1 (P50549 whole entry): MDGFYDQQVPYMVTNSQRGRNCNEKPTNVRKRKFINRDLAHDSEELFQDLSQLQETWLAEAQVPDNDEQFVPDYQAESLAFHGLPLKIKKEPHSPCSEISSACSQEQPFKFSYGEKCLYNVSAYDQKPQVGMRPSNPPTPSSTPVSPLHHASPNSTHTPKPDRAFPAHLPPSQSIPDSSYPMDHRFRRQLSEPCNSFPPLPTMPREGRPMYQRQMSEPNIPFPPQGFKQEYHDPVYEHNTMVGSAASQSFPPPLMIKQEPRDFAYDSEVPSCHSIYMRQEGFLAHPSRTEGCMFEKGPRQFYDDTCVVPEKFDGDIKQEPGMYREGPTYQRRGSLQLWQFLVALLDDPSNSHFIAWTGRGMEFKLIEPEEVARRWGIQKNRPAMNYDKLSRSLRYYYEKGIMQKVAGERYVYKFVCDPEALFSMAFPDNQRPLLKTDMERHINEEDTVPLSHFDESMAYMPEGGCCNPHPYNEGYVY
Sequence of ELF1 (P32519 whole entry, the tested form may be a part): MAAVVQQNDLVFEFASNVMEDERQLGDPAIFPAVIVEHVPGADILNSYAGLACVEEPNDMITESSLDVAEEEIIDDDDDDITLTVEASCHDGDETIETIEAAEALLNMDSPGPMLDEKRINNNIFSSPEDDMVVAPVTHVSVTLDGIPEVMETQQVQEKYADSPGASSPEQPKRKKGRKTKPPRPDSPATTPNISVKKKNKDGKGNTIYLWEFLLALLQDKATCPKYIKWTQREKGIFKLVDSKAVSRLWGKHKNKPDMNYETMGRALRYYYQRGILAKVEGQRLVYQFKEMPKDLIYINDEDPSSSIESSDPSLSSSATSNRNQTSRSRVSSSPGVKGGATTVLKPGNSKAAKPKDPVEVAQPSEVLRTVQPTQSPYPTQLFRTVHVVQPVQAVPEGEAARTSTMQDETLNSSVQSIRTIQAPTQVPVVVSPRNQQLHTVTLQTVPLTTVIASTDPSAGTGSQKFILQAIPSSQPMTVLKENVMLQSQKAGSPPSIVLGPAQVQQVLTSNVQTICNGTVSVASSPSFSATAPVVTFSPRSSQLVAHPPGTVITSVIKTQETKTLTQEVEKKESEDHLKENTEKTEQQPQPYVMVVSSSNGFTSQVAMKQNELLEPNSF

With GATTTA, the binding signal in [1] is 1 fold enrichment (6-mer frequency, TF over GST control); in test [2], 1.11 fold enrichment (6-mer frequency, TF over GST control); in [3], 1.08 fold enrichment (6-mer frequency, TF over GST control); in test [4] it was 1.02 fold enrichment (6-mer frequency, TF over GST control); in test [5] it was 1.05 fold enrichment (6-mer frequency, TF over GST control); in test [6], 1.02 fold enrichment (6-mer frequency, TF over GST control). In addition, the binding signal was 1.02 fold enrichment (6-mer frequency, TF over GST control) in test [7]; 1.02 fold enrichment (6-mer frequency, TF over GST control) in [8]; 1 fold enrichment (6-mer frequency, TF over GST control) in test [9]; 1.08 fold enrichment (6-mer frequency, TF over GST control) in test [10]; 1.05 fold enrichment (6-mer frequency, TF over GST control) in [11].

On to TAAGGG, for which the binding signal is 1.04 fold enrichment (6-mer frequency, TF over GST control) in [3]; 1.18 fold enrichment (6-mer frequency, TF over GST control) in test [4]; 1.1 fold enrichment (6-mer frequency, TF over GST control) in test [6]; 1.09 fold enrichment (6-mer frequency, TF over GST control) in test [7]; 1.05 fold enrichment (6-mer frequency, TF over GST control) in test [12]; 1.01 fold enrichment (6-mer frequency, TF over GST control) in [8]. In addition, the binding signal in [9] is 1 fold enrichment (6-mer frequency, TF over GST control); in test [11], 1.01 fold enrichment (6-mer frequency, TF over GST control).
